Experimental findings from PubChem BioAssay (Tox21) are described below.

Values without a mark were called inactive. Activity calls are given as the source filed them. Calls follow the shape of the dose curve; as a rule, active = well fitted curve in the direction sought with a large enough effect in the repeat runs; inconclusive = weak or mixed curves; inactive = flat fitted curve, though single readings scatter.

A short description of experiment [1]: qHTS assay to test for compound auto fluorescence at 535 nm (green) in HEK293 cells (AID 720680). A general note: Quantitative high-throughput screening tests each substance at several concentrations.
Experiment [2] can be described thus: qHTS assay to test for compound auto fluorescence at 460 nm (blue) in HEK293 cell free culture (AID 720681). Also: potency is read from the fitted curve at half-maximal effect. The method, boiled down: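 Test compounds were pinned into cell-free culture medium (DMEM with 10% FBS) and fluorescence was read directly at Ex/Em 405/460 nm. Signals were expressed as fluorescence equivalents of triamterene, with DMSO vehicle as control.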

Experiment [3] in a line: qHTS assay to test for compound auto fluorescence at 535 nm (green) in HEK293 cell free culture (AID 720682). The method, boiled down:
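Using fluorescein as calibrant, autofluorescence was quantified at 485/535 nm in cell-free DMEM containing 10% FBS after pintool addition of compound or vehicle.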

Experiment [4] can be described thus: qHTS assay to test for compound auto fluorescence at 590 nm (red) in HEK293 cell free culture (AID 720683). The method, boiled down:
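Tox21 10K library compounds were pinned into cell-free DMEM with 10% FBS and fluorescence was read at excitation 540 nm. Activity is expressed as Rose Bengal sodium equivalency.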

Experiment [5] in a line: qHTS assay to test for compound auto fluorescence at 590 nm (red) in HepG2 cell free culture (AID 720684). Put shortly: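 Ex 540 / Em 590 nm read of compound in cell-free MEM (10% FBS). Rose Bengal sodium reference.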
Experiment [6] is described as follows: qHTS assay to test for compound auto fluorescence at 460 nm (blue) in HepG2 cell free culture (AID 720685). Also: potency is read from the fitted curve at half-maximal effect. The method, boiled down: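 Cell-free plates of MEM plus 10% FBS received 23 nL compound or DMSO vehicle; blue-channel (405/460 nm) intensity scored against triamterene as reference fluorophore.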
A short description of experiment [7]: qHTS assay to test for compound auto fluorescence at 535 nm (green) in HepG2 cell free culture (AID 720686).
A short description of experiment [8]: qHTS assay to test for compound auto fluorescence at 460 nm (blue) in HepG2 cells (AID 720687). Also: potency is read from the fitted curve at half-maximal effect. The method, boiled down: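 Cells (2,000/well in MEM with 10% FBS) attached overnight at 37 C, then were exposed to compound or DMSO for 1 hr at 37 C, 5% CO2. Fluorescence read at Ex/Em 405/460 nm, expressed as triamterene-equivalent signal.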
Tags tell the direction and shape of the fitted curve or compound fluorescence and quenching.

Turning to `CCCCCCCCCCCCc1ccc(O)cc1`, the result in experiment [1] and in experiment [3] was inactive. The Potency result in experiment [2], in experiment [4], in experiment [5], in experiment [6], in experiment [7] and in experiment [8] was “inactive” throughout.
Turning to `N=C1N=C(N)c2ccccc21`, the result in experiment [1] and in experiment [3] was inactive. Further, the Potency result in experiment [2], in experiment [4], in experiment [5], in experiment [6], in experiment [7] and in experiment [8] was “inactive” in each case.
`NNc1nc(-c2ccc([N+](=O)[O-])cc2)cs1`: the compound was classed as inactive in experiment [1] and in experiment [3]. Further, the Potency result in experiment [2], in experiment [4], in experiment [5], in experiment [6], in experiment [7] and in experiment [8] was “inactive” in each case.
As for `Cc1cc(=O)oc2cc(N(C)C)ccc12`, the compound was classed as inactive in experiment [1] and in experiment [3]. In addition, the Potency is 39.8 µM (active) in experiment [2], 44.7 µM [fluorescent] (active) in experiment [6] and 44.7 µM [fluorescent] (active) in experiment [8]. Besides, the Potency entry in experiment [4], in experiment [5] and in experiment [7] was “inactive” throughout.
As to `CNc1ccc(O)cc1`, the outcome in experiment [1] and in experiment [3] was inactive. For the same compound, the Potency entry in experiment [2], in experiment [4], in experiment [5], in experiment [6], in experiment [7] and in experiment [8] was “inactive” each time.
With `CCCCCCCC/C=C\CCCCCCCCOCCO`, the compound was classed as inactive in experiment [1] and in experiment [3]. Further, the Potency result in experiment [2], in experiment [4], in experiment [5], in experiment [6], in experiment [7] and in experiment [8] was “inactive” each time.
For `NC(=NCCCCCCN=C(N)/N=C(\N)Nc1ccc(Cl)cc1)/N=C(\N)Nc1ccc(Cl)cc1`, the result in experiment [1] and in experiment [3] was inactive. Besides, the Potency entry in experiment [2], in experiment [4], in experiment [5], in experiment [6], in experiment [7] and in experiment [8] was “inactive” each time.
For the compound `C/C=C1/C(=O)C[C@H]2[C@@H]3CCC4=CC(=O)CC[C@]4(C)[C@H]3CC[C@]12C`, the call in experiment [1] and in experiment [3] was inactive. Also, the Potency entry in experiment [2], in experiment [4], in experiment [5], in experiment [6], in experiment [7] and in experiment [8] was “inactive” in each case.
`CSc1ccc2c(c1)C(N1CCN(C)CC1)Cc1ccccc1S2` (stereo not given): the outcome in experiment [1] and in experiment [3] was inactive. Besides, the Potency entry in experiment [2], in experiment [4], in experiment [5], in experiment [6], in experiment [7] and in experiment [8] was “inactive” each time.
In the case of `O=C1C=CC(=O)N1c1ccc(Cc2ccc(N3C(=O)C=CC3=O)cc2)cc1`, the compound was classed as inactive in experiment [1] and in experiment [3]. Further, the Potency result in experiment [2], in experiment [4], in experiment [5], in experiment [6], in experiment [7] and in experiment [8] was “inactive” throughout.
`C=CC(=O)OCC(CO)(COCC(COC(=O)C=C)(COC(=O)C=C)COC(=O)C=C)COC(=O)C=C`: the outcome in experiment [1] and in experiment [3] was inactive. In addition, the Potency result in experiment [2], in experiment [4], in experiment [5], in experiment [6], in experiment [7] and in experiment [8] was “inactive” throughout.
As for `CCCCc1oc2ccc(NS(C)(=O)=O)cc2c1C(=O)c1ccc(OCCCN(CCCC)CCCC)cc1`, the outcome in experiment [1] and in experiment [3] was inactive. Further, the Potency entry in experiment [2], in experiment [4], in experiment [5], in experiment [6], in experiment [7] and in experiment [8] was “inactive” throughout.
For the compound `O=C(Nc1cccc(Cl)c1)OCC#CCCl`, the compound was called inactive in experiment [1] and in experiment [3]. In addition, the Potency entry in experiment [2], in experiment [4], in experiment [5], in experiment [6], in experiment [7] and in experiment [8] was “inactive” each time.
With `CCCCCCCCCCCCCCCCCC[N+](C)(C)C`, the compound was classed as inactive in experiment [1] and in experiment [3]. For the same compound, the Potency entry in experiment [2], in experiment [4], in experiment [5], in experiment [6], in experiment [7] and in experiment [8] was “inactive” each time.
`CCCCCCCCCCCC(=O)NCCCN(C)C`: the compound was classed as inactive in experiment [1] and in experiment [3]. Besides, the Potency result in experiment [2], in experiment [4], in experiment [5], in experiment [6], in experiment [7] and in experiment [8] was “inactive” in each case.
Consider `CCN(CC)CCCC(C)Nc1c2ccc(Cl)cc2nc2ccc(OC)cc12` (stereo not given), for which the compound was classed as inactive in experiment [1] and in experiment [3]. Further, the Potency in experiment [2] is 17.8 µM (active); in experiment [6], 15.8 µM [fluorescent] (active); in experiment [8], 15.8 µM [fluorescent] (active). Moreover, the Potency entry in experiment [4], in experiment [5] and in experiment [7] was “inactive” throughout.
For `NC(=O)N1C(=O)C(C(=O)c2cc(Cl)cs2)c2cc(F)c(Cl)cc21` (stereo not given), the compound was classed as inactive in experiment [1] and in experiment [3]. For the same compound, the Potency entry in experiment [2], in experiment [4], in experiment [5], in experiment [6], in experiment [7] and in experiment [8] was “inactive” throughout.
For `CCCCCCCCCCCCCC[P+](CCCC)(CCCC)CCCC` (tested in a mixture with another compound), the call in experiment [1] and in experiment [3] was inactive. The Potency result in experiment [2], in experiment [4], in experiment [5], in experiment [6], in experiment [7] and in experiment [8] was “inactive” in each case.
For the compound `Cc1cc(O)c(C(C)(C)C)cc1C(C)(C)C`, the result in experiment [1] and in experiment [3] was inactive. The Potency result in experiment [2], in experiment [4], in experiment [5], in experiment [6], in experiment [7] and in experiment [8] was “inactive” throughout.
For the compound `O=C1C=CC(=O)N1`, the call in experiment [1] and in experiment [3] was inactive. In addition, the Potency result in experiment [2], in experiment [4], in experiment [5], in experiment [6], in experiment [7] and in experiment [8] was “inactive” throughout.
